The values below come from PubChem BioAssay (NCI).

Compounds without any hit were thinned out: in the full panel of roughly 83,000, 20% have a hit.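 Treatment: one concentration, 48 hours, 96-well format. Scoring: percent growth, with anything below 10 considered active.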 A number with no mark means an inactive call. Calls of active or inactive are those of the source.

Assay in all cases: NCI-60 one-dose screen, 48 h (100 = growth as untreated, 0 = no growth, -100 = all killed)
The test system of experiment [1] is SK-MEL-2 melanoma. To be noted: 10 µM unless noted.
In experiment [2] the test system is EKVX NSCLC. To be noted: 10 µM unless noted.
The test system of experiment [3] is SN12C renal. To be noted: 10 µM unless noted.
Experiment [4] concerns UO-31 renal. To be noted: 10 µM unless noted.
The subject of experiment [5] is TK-10 renal. To be noted: 10 µM unless noted.
Experiment [6] relates to ACHN renal. The conditions noted are these: 10 µM unless noted.
The test system of experiment [7] is CAKI-1 renal. The conditions noted are these: 10 µM unless noted.
The test system of experiment [8] is A498 renal. To be noted: 10 µM.
Experiment [9] concerns HL-60(TB) leukemia. To be noted: 10 µM unless noted.
The test system of experiment [10] is CCRF-CEM leukemia. To be noted: 10 µM unless noted.
Experiment [11] relates to MOLT-4 leukemia. The conditions noted are these: 10 µM unless noted.
Experiment [12] has as its system OVCAR-8 ovarian. To be noted: 10 µM unless noted.
Experiment [13] concerns OVCAR-5 ovarian. To be noted: 10 µM unless noted.
The test system of experiment [14] is OVCAR-4 ovarian. The conditions noted are these: 10 µM unless noted.
In experiment [15] the test system is SK-OV-3 ovarian. The conditions noted are these: 10 µM unless noted.
Experiment [16] concerns IGROV1 ovarian. To be noted: 10 µM unless noted.
In experiment [17] the test system is OVCAR-3 ovarian. To be noted: 10 µM unless noted.
Experiment [18] deals with RPMI-8226 leukemia. To be noted: 10 µM unless noted.
For experiment [19], the system named is HS 578T breast. The conditions noted are these: 10 µM unless noted.
Experiment [20] relates to SR leukemia. To be noted: 10 µM unless noted.

Turning to `CN(C)CC(C(=O)Cc1ccccc1)c1ccccc1` (stereo not given), the growth in [1] is 82.2%; in [2], 110%; in experiment [3] it was 93.6%; in experiment [4], -74% (active); in experiment [5], -38.1% (active); in experiment [6] it was 102%. Besides, the growth was 82.1% in experiment [7]; 90.5% in experiment [8]; 66.3% in experiment [9]; 67.1% in [10]; 78% in experiment [11]; 34% in experiment [12]. The growth is 133% in experiment [13]; 91.7% in experiment [14]; 124% in [15]; 84.8% in experiment [16]; 6.54% (active) in experiment [17].
`NC(=Nc1ccccc1)N[N+](=O)[O-]`: the growth in [1] was 127%; in experiment [2], 94%; in [3] it was 102%; in experiment [4], 92%; in experiment [5] it was 103%; in experiment [6], 114%. Moreover, the growth in experiment [7] is 97.6%; in [8] it was 110%; in experiment [9], 38.7%; in experiment [10] it was 52.1%; in experiment [11], 89.2%; in experiment [18], 104%. Moreover, the growth in experiment [12] was 119%; in experiment [13], 91.4%; in experiment [14] it was 96.5%; in experiment [15] it was 98.4%; in experiment [16], 121%; in [17], 110%. Moreover, in experiment [19], the growth was 97.5%.
`CN1CCC(O)(c2ccc(F)cc2)C(C(=O)c2ccc(F)cc2)C1` (stereo not given): the growth in [1] was 91.2%; in [2] it was 106%; in [3], 104%; in experiment [4], 84.7%; in experiment [5], 110%; in [6], 101%. Besides, the growth in experiment [7] is 104%; in [8], 104%; in experiment [9] it was 134%; in experiment [10], 85.2%; in experiment [11], 94.2%; in experiment [18] it was -9.61% (active). For the same molecule, the growth is 102% in experiment [12]; 93.2% in experiment [13]; 102% in experiment [14]; 102% in experiment [15]; 96.3% in experiment [16]; 111% in [17].
Regarding `COC(=O)[C@]12CCC(C)(C)C[C@H]1[C@H]1C(=O)C[C@@H]3[C@@]4(C)C[C@@]5(CC(C)(C)[C@@H]4CC[C@@]3(C)[C@]1(C)CC2)OO[C@@](C)(C(F)(F)F)O5`, the growth was 92.3% in experiment [1]; 93.6% in experiment [2]; 92.4% in experiment [3]; 87.8% in experiment [4]; 95.7% in experiment [5]; 93.6% in experiment [6]. Further, the growth was 68.7% in [7]; 78.2% in [8]; 101% in experiment [9]; 94.8% in experiment [10]; 93.6% in [11]; 90.3% in experiment [18]. For the same molecule, the growth is 97.6% in experiment [12]; 94.1% in [13]; 81.1% in experiment [14]; 103% in [15]; 97.8% in experiment [16]; 106% in experiment [17].
Regarding `COc1cccc2c1c(C(=O)c1ccco1)cn2Cc1ccc(F)cc1`, the growth is 73.8% in experiment [1]; 172% in experiment [2]; 72.4% in experiment [3]; 77.1% in [4]; 143% in experiment [5]; 107% in [6]. The growth is 184% in experiment [7]; 135% in experiment [8]; 162% in experiment [9]; 177% in [10]; 307% in [11]; 182% in experiment [18]. In addition, the growth in [13] is 122%; in experiment [14], 114%; in experiment [15], 122%; in [16], 8.63% (active); in experiment [17], 108%; in experiment [19], 122%.
For the molecule `O=C(CCl)c1ccc([N+](=O)[O-])o1`, the growth in experiment [1] is -7.05% (active); in experiment [2], 96.2%; in experiment [3], -38.1% (active); in experiment [4] it was -8.81% (active); in [5] it was -39.4% (active); in [6] it was -40.6% (active). Also, the growth was -95.1% (active) in experiment [7]; 101% in experiment [8]; -68.9% (active) in experiment [9]; -74.9% (active) in [10]; -52.8% (active) in experiment [11]; -47.7% (active) in experiment [18]. Further, the growth was 8.79% (active) in experiment [12]; -72.8% (active) in experiment [13]; 2.25% (active) in [14]; 102% in experiment [15]; 1.46% (active) in experiment [16]; -100% (active) in experiment [17]. In experiment [19], the growth is 40.9%.
For the molecule `COc1ccc(/C=C/c2cc(OC)c(OC)c(OC)c2)cc1NC(=O)/C=C/c1ccc(F)cc1`, the growth in experiment [1] was 49.6%; in experiment [2], 47.3%; in [3], 39.6%; in [4] it was 39%; in experiment [5], 88.4%; in [6], 48.4%. The growth in experiment [7] was 33.9%; in experiment [8], -3.96% (active); in experiment [9], -20% (active); in experiment [10], 11%; in experiment [11], 13.5%; in experiment [12], 36.7%. Besides, the growth in experiment [13] is 57.5%; in experiment [14] it was 61.4%; in experiment [15], -29% (active); in [16] it was 46.9%; in experiment [17], -10.9% (active); in [19], 5.66% (active).
For the molecule `CC(CC1CCCCC1)NCc1ccccc1` (stereo not given), the growth in experiment [1] was 102%; in experiment [2] it was 99.1%; in [3], 94%; in experiment [4], 66.2%; in experiment [5] it was 94.2%; in [6] it was 96.1%. In addition, the growth in [7] is 99.9%; in experiment [8] it was 89.5%; in experiment [9] it was 111%; in experiment [10], 100%; in [11], 100%; in experiment [20], 105%. The growth in experiment [12] was 106%; in experiment [13], 91.1%; in experiment [14], 113%; in [15], 111%; in experiment [16] it was 107%; in experiment [17], 105%. Further, the growth in experiment [19] was 98.5%.
Take `COc1ccc(/C=C\c2cc(OC)c(OC)c(OC)c2)cc1NC(=O)/C=C/c1cc(OC)c(OC)c(OC)c1`: the growth in [1] is 47%; in [2] it was 61.6%; in experiment [3] it was 71.6%; in experiment [4], 31.9%; in [5], 82%; in experiment [6], 53.9%. For the same molecule, the growth in experiment [7] is 31.5%; in [8], -3.68% (active); in experiment [9], 15.7%; in [10], 39.2%; in [11], 47.7%; in experiment [18], 63.8%. In addition, the growth in experiment [12] was 68.8%; in experiment [13], 77.6%; in experiment [14] it was 66.1%; in [15] it was 3.82% (active); in experiment [16], 62.4%; in experiment [17] it was 47.7%. For the same molecule, in experiment [19], the growth is 51.8%.
